# Test results taken from the supplement of paper PMC8728848.
# The full list was thinned out, with the strongest signals kept by preference.
# B1: DGL (Dioclea grandiflora), P08902 (protein)
# chain: ADTIVAVELDSYPNTDIGDPNYPHIGIDIKSIRSKSTARWNMQTGKVGTVHISYNSVAKRLSAVVSYSGSSSTTVSYDVDLNNVLPEWVRVGLSATTGLYKETNTILSWSFTSKLKTNSIADENSLHFSFHKFSQNPKDLILQGDAFTDSDGNLELTKVSSSGDPQGNSVGRALFYAPVHIWESSAVVASFDATFTFLIKSPDREPADGITFFIANTDTSIPSGSGGRLLGLFPDAN
# B2: CLC (Homo sapiens), Q9UBD9 (protein)
# chain: MDLRAGDSWGMLACLCTVLWHLPAVPALNRTGDPGPGPSIQKTYDLTRYLEHQLRSLAGTYLNYLGPPFNEPDFNPPRLGAETLPRATVDLEVWRSLNDKLRLTQNYEAYSHLLCYLRGLNRQAATAELRRSLAHFCTSLQGLLGSIAGVMAALGYPLPQPLPGTEPTWTPGPAHSDFLQKMDDFWLLKELQTWLWRSAKDFNRLKKKMQPPAAAVTLHLGAHGF
# Tests used:
# Assay in all cases: glycan array binding signal (z-score within array); higher = stronger binding
# Details in all cases: glycan notation: IUPAC condensed, linker removed
# [1] = target: Fuc(a1-2)Gal(b1-3)GlcNAc(b1-3)Gal(b1-4)Glc
# Method in brief: (§1)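 Glycan array data were curated from 3228 arrays in the Consortium for Functional Glycomics database and kept only where the protein sequence was available. Glycan names were converted to IUPAC-condensed notation, and columns mapping to the same glycan were averaged. The binding signal is a within-array Z-score, averaged across arrays of the same protein sequence at different concentrations or buffers and across linkers. Negative Z-scores can be read as non-binding.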
# [2] = target: Fuc(a1-2)Gal(b1-3)[Fuc(a1-4)]GlcNAc(b1-2)Man(a1-3)[Fuc(a1-2)Gal(b1-3)[Fuc(a1-4)]GlcNAc(b1-2)Man(a1-6)]Man(b1-4)GlcNAc(b1-4)GlcNAc
# Method in brief: as §1
# Fuc(a1-2)Gal(b1-4)Glc6S = target: Fuc(a1-2)Gal(b1-4)Glc6S
# Method in brief: as §1
# [3] = target: Fuc(a1-2)Gal(b1-4)[Fuc(a1-3)]GlcNAc
# Method in brief: as §1
# [4] = target: Fuc(a1-2)Gal(b1-4)[Fuc(a1-3)]GlcNAc(b1-2)Man(a1-3)[Fuc(a1-2)Gal(b1-4)[Fuc(a1-3)]GlcNAc(b1-2)Man(a1-6)]Man(b1-4)GlcNAc(b1-4)GlcNAc
# Method in brief: as §1
# [5] = target: Fuc(a1-2)Gal(b1-4)[Fuc(a1-3)]GlcNAc(b1-3)Gal(b1-4)[Fuc(a1-3)]GlcNAc(b1-3)Gal(b1-4)[Fuc(a1-3)]GlcNAc
# Method in brief: as §1
# [6] = target: Fuc(a1-2)[Gal(a1-3)]Gal(b1-4)Glc
# Method in brief: as §1
# [7] = target: Fuc(a1-3)[Gal(b1-4)]GlcNAc(b1-4)Gal(b1-4)[Fuc(a1-3)]GlcNAc(b1-4)Gal(b1-4)[Fuc(a1-3)]GlcNAc
# Method in brief: as §1
# [8] = target: Fuc(a1-3)[Neu5Ac(a2-3)]Gal(b1-4)GlcNAc(b1-3)GalNAc
# Method in brief: as §1
# Fuc(a1-4)GlcNAc = target: Fuc(a1-4)GlcNAc
# Method in brief: as §1
# [9] = target: Gal(a1-3)Gal(b1-4)[Fuc(a1-3)]GlcNAc(b1-2)Man(a1-3)[Gal(a1-3)Gal(b1-4)[Fuc(a1-3)]GlcNAc(b1-2)Man(a1-6)]Man(b1-4)GlcNAc(b1-4)GlcNAc
# Method in brief: as §1
# Gal(a1-3)GalNAc = target: Gal(a1-3)GalNAc
# Method in brief: as §1
# Gal(b1-3)GlcNAc = target: Gal(b1-3)GlcNAc
# Method in brief: as §1
# [10] = target: Gal(b1-4)GlcNAc(b1-2)Man(a1-3)[Man(a1-6)]Man(b1-4)GlcNAc(b1-4)GlcNAc
# Method in brief: as §1
# [11] = target: Gal(b1-4)GlcNAc(b1-2)[Gal(b1-4)GlcNAc(b1-4)]Man(a1-3)[Gal(b1-4)GlcNAc(b1-2)Man(a1-6)]Man(b1-4)GlcNAc(b1-4)GlcNAc
# Method in brief: as §1
# Gal4S6S(b1-4)GlcNAc = target: Gal4S6S(b1-4)GlcNAc
# Method in brief: as §1
# [12] = target: GlcNAc(a1-4)Gal(b1-4)GlcNAc
# Method in brief: as §1
# [13] = target: GlcNAc(b1-2)Man(a1-3)[GlcNAc(b1-2)Man(a1-6)]Man(b1-4)GlcNAc(b1-4)[Fuc(a1-6)]GlcNAc
# Method in brief: as §1
# GlcNAc(b1-3)Gal = target: GlcNAc(b1-3)Gal
# Method in brief: as §1
# [14] = target: GlcNAc(b1-3)[GlcNAc(b1-6)]Gal(b1-4)GlcNAc
# Method in brief: as §1
# [15] = target: Man(a1-2)Man(a1-2)Man(a1-6)[Man(a1-3)]Man
# Method in brief: as §1
# [16] = target: Man(a1-2)Man(a1-3)[Man(a1-2)Man(a1-6)]Man
# Method in brief: as §1
# [17] = target: Man(a1-2)Man(a1-3)[Man(a1-2)Man(a1-6)]Man(a1-6)[Man(a1-2)Man(a1-2)Man(a1-3)]Man
# Method in brief: as §1
# [18] = target: Man(a1-2)Man(a1-3)[Man(a1-6)]Man(a1-6)[Man(a1-2)Man(a1-3)]Man(b1-4)GlcNAc(b1-4)GlcNAc
# Method in brief: as §1
# [19] = target: Man(a1-2)Man(a1-6)[Man(a1-3)]Man(a1-6)[Man(a1-2)Man(a1-2)Man(a1-3)]Man
# Method in brief: as §1
# [20] = target: Man(a1-2)Man(a1-6)[Man(a1-3)]Man(a1-6)[Man(a1-2)Man(a1-2)Man(a1-3)]Man(b1-4)GlcNAc(b1-4)GlcNAc
# Method in brief: as §1
# Man(a1-3)[Man(a1-6)]Man = target: Man(a1-3)[Man(a1-6)]Man
# Method in brief: as §1
# Man(b1-4)GlcNAc = target: Man(b1-4)GlcNAc
# Method in brief: as §1
# [21] = target: Neu5Ac(a2-3)Gal(b1-4)GlcNAc(b1-3)Gal(b1-4)GlcNAc(b1-3)Gal(b1-4)GlcNAc
# Method in brief: as §1
# [22] = target: Neu5Ac(a2-6)Gal(b1-4)GlcNAc(b1-3)Gal(b1-4)GlcNAc
# Method in brief: as §1
# [23] = target: Neu5Ac(a2-6)Gal(b1-4)GlcNAc6S
# Method in brief: as §1
# [24] = target: Neu5Ac(a2-8)Neu5Ac(a2-3)[GalNAc(b1-4)]Gal(b1-4)Glc
# Method in brief: as §1
# [25] = target: Neu5Ac(a2-8)Neu5Ac(a2-8)Neu5Ac
# Method in brief: as §1
# [26] = target: Neu5Gc(a2-3)Gal(b1-3)[Fuc(a1-4)]GlcNAc
# Method in brief: as §1
# [27] = target: Fuc(a1-2)Gal(b1-4)GlcNAc(b1-3)Gal(b1-4)GlcNAc(b1-3)Gal(b1-4)GlcNAc
# Method in brief: as §1
# [28] = target: Fuc(a1-2)Gal(b1-4)GlcNAc6S
# Method in brief: as §1
# [29] = target: Fuc(a1-2)Gal6S(b1-4)Glc6S
# Method in brief: as §1
# [30] = target: Fuc(a1-2)[GalNAc(a1-3)]Gal(b1-4)Glc
# Method in brief: as §1
# [31] = target: Fuc(a1-3)[Gal(b1-4)]GlcNAc6S
# Method in brief: as §1
# [32] = target: Fuc(a1-3)[Gal3S(b1-4)]GlcNAc6S
# Method in brief: as §1
# Gal(a1-6)Glc = target: Gal(a1-6)Glc
# Method in brief: as §1
# [33] = target: Gal(b1-4)GlcNAc(b1-3)Gal(b1-4)GlcNAc(b1-3)Gal(b1-4)GlcNAc
# Method in brief: as §1
# Gal3S(b1-3)GalNAc = target: Gal3S(b1-3)GalNAc
# Method in brief: as §1
# Gal3S6S(b1-4)GlcNAc6S = target: Gal3S6S(b1-4)GlcNAc6S
# Method in brief: as §1
# GalNAc(a1-3)GalNAc = target: GalNAc(a1-3)GalNAc
# Method in brief: as §1
# GlcA(b1-3)GlcNAc = target: GlcA(b1-3)GlcNAc
# Method in brief: as §1
# Kdn(a2-3)Gal(b1-3)GlcNAc = target: Kdn(a2-3)Gal(b1-3)GlcNAc
# Method in brief: as §1
# [34] = target: Man(a1-2)Man(a1-2)Man(a1-3)Man
# Method in brief: as §1
# [35] = target: Neu5Ac(a2-3)Gal(b1-3)[Fuc(a1-4)]GlcNAc
# Method in brief: as §1
# Neu5Ac(a2-3)Gal(b1-4)Glc = target: Neu5Ac(a2-3)Gal(b1-4)Glc
# Method in brief: as §1
# [36] = target: Neu5Ac(a2-3)Gal(b1-4)GlcNAc(b1-2)Man(a1-3)[Neu5Ac(a2-6)Gal(b1-4)GlcNAc(b1-2)Man(a1-6)]Man(b1-4)GlcNAc(b1-4)GlcNAc
# Method in brief: as §1
# [37] = target: Neu5Ac(a2-3)Gal(b1-4)GlcNAc(b1-3)Gal(b1-3)GlcNAc
# Method in brief: as §1
# [38] = target: Neu5Ac(a2-3)Gal(b1-4)[Fuc(a1-3)]GlcNAc(b1-3)Gal(b1-4)[Fuc(a1-3)]GlcNAc(b1-3)Gal(b1-4)[Fuc(a1-3)]GlcNAc
# Method in brief: as §1
# Neu5Ac(b2-6)GalNAc = target: Neu5Ac(b2-6)GalNAc
# Method in brief: as §1
# Neu5Gc(a2-3)Gal(b1-4)Glc = target: Neu5Gc(a2-3)Gal(b1-4)Glc
# Method in brief: as §1
binder,measurement,setting,value
B1,glycan array binding signal (z-score),[1],-0.177
same,glycan array binding signal (z-score),[2],-0.169
same,glycan array binding signal (z-score),Fuc(a1-2)Gal(b1-4)Glc6S,-0.172
same,glycan array binding signal (z-score),[3],-0.176
same,glycan array binding signal (z-score),[4],-0.144
same,glycan array binding signal (z-score),[5],-0.168
same,glycan array binding signal (z-score),[6],-0.177
same,glycan array binding signal (z-score),[7],-0.182
same,glycan array binding signal (z-score),[8],-0.072
same,glycan array binding signal (z-score),Fuc(a1-4)GlcNAc,-0.175
same,glycan array binding signal (z-score),[9],-0.175
same,glycan array binding signal (z-score),Gal(a1-3)GalNAc,-0.173
same,glycan array binding signal (z-score),Gal(b1-3)GlcNAc,-0.172
same,glycan array binding signal (z-score),[10],-0.151
same,glycan array binding signal (z-score),[11],-0.161
same,glycan array binding signal (z-score),Gal4S6S(b1-4)GlcNAc,-0.183
same,glycan array binding signal (z-score),[12],-0.176
same,glycan array binding signal (z-score),[13],0.316
same,glycan array binding signal (z-score),GlcNAc(b1-3)Gal,-0.178
same,glycan array binding signal (z-score),[14],-0.183
same,glycan array binding signal (z-score),[15],5.91
same,glycan array binding signal (z-score),[16],9.67
same,glycan array binding signal (z-score),[17],3.48
same,glycan array binding signal (z-score),[18],6.68
same,glycan array binding signal (z-score),[19],7.91
same,glycan array binding signal (z-score),[20],6.41
same,glycan array binding signal (z-score),Man(a1-3)[Man(a1-6)]Man,3.63
same,glycan array binding signal (z-score),Man(b1-4)GlcNAc,-0.186
same,glycan array binding signal (z-score),[21],-0.183
same,glycan array binding signal (z-score),[22],-0.178
same,glycan array binding signal (z-score),[23],-0.179
same,glycan array binding signal (z-score),[24],-0.178
same,glycan array binding signal (z-score),[25],-0.175
same,glycan array binding signal (z-score),[26],-0.179
B2,glycan array binding signal (z-score),[1],-0.218
same,glycan array binding signal (z-score),[27],-0.886
same,glycan array binding signal (z-score),[28],-0.106
same,glycan array binding signal (z-score),[3],-0.557
same,glycan array binding signal (z-score),[5],0.011
same,glycan array binding signal (z-score),[29],2.23
same,glycan array binding signal (z-score),[30],1.52
same,glycan array binding signal (z-score),[31],-0.923
same,glycan array binding signal (z-score),[32],2.72
same,glycan array binding signal (z-score),Gal(a1-6)Glc,-0.312
same,glycan array binding signal (z-score),[33],-0.565
same,glycan array binding signal (z-score),Gal3S(b1-3)GalNAc,-0.144
same,glycan array binding signal (z-score),Gal3S6S(b1-4)GlcNAc6S,11.1
same,glycan array binding signal (z-score),Gal4S6S(b1-4)GlcNAc,2.49
same,glycan array binding signal (z-score),GalNAc(a1-3)GalNAc,0.257
same,glycan array binding signal (z-score),GlcA(b1-3)GlcNAc,0.215
same,glycan array binding signal (z-score),Kdn(a2-3)Gal(b1-3)GlcNAc,-0.192
same,glycan array binding signal (z-score),[34],0.263
same,glycan array binding signal (z-score),[35],-0.63
same,glycan array binding signal (z-score),Neu5Ac(a2-3)Gal(b1-4)Glc,0.101
same,glycan array binding signal (z-score),[36],0.098
same,glycan array binding signal (z-score),[37],0.852
same,glycan array binding signal (z-score),[38],-0.485
same,glycan array binding signal (z-score),[23],-0.346
same,glycan array binding signal (z-score),Neu5Ac(b2-6)GalNAc,-0.297
same,glycan array binding signal (z-score),[26],-0.279
same,glycan array binding signal (z-score),Neu5Gc(a2-3)Gal(b1-4)Glc,2.45
